Laboratory results from the supplement of paper PMC8728848.
The sample as a whole holds a higher share of the strongest signals than the screen did.

Key:
Test in all cases: glycan array binding signal (z-score within array); higher = stronger binding
Conditions in all cases: glycan notation: IUPAC condensed, linker removed
[1] = target: Fuc(a1-2)Gal(b1-3)GlcNAc(b1-2)Man(a1-3)[Fuc(a1-2)Gal(b1-3)GlcNAc(b1-2)Man(a1-6)]Man(b1-4)GlcNAc(b1-4)GlcNAc
In short: (§1)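 Negative Z-scores can be read as non-binding. The Z-score is calculated within each array and then averaged across arrays of one protein sequence at different concentrations or buffers and across linkers. Arrays, 3228 in all, were curated from the Consortium for Functional Glycomics database and kept only where the protein sequence was available.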

[2] = target: Fuc(a1-2)Gal(b1-4)GlcNAc(b1-2)Man(a1-3)[Fuc(a1-2)Gal(b1-4)GlcNAc(b1-2)Man(a1-6)]Man(b1-4)GlcNAc(b1-4)GlcNAc
In short: as §1

[3] = target: Fuc(a1-2)Gal(b1-4)GlcNAc(b1-2)Man(a1-3)[Fuc(a1-2)Gal(b1-4)GlcNAc(b1-2)Man(a1-6)]Man(b1-4)GlcNAc(b1-4)[Fuc(a1-6)]GlcNAc
In short: as §1

[4] = target: Fuc(a1-2)Gal(b1-4)GlcNAc(b1-2)[Fuc(a1-2)Gal(b1-4)GlcNAc(b1-4)]Man(a1-3)[Fuc(a1-2)Gal(b1-4)GlcNAc(b1-2)Man(a1-6)]Man(b1-4)GlcNAc(b1-4)GlcNAc
In short: as §1

[5] = target: Fuc(a1-2)Gal(b1-4)[Fuc(a1-3)]GlcNAc
In short: as §1

[6] = target: Fuc(a1-2)Gal6S(b1-4)Glc6S
In short: as §1

[7] = target: Fuc(a1-2)[Gal(a1-3)]Gal(b1-4)GlcNAc(b1-3)[Fuc(a1-2)[Gal(a1-3)]Gal(b1-4)GlcNAc(b1-6)]GalNAc
In short: as §1

[8] = target: Fuc(a1-2)[GalNAc(a1-3)]Gal(b1-4)GlcNAc(b1-3)GalNAc
In short: as §1

[9] = target: Fuc(a1-2)[GalNAc(a1-4)]Gal(b1-4)GlcNAc
In short: as §1

[10] = target: Fuc(a1-3)[Gal(b1-4)]GlcNAc(b1-2)Man(a1-3)[Fuc(a1-3)[Gal(b1-4)]GlcNAc(b1-2)Man(a1-6)]Man(b1-4)GlcNAc(b1-4)GlcNAc
In short: as §1

[11] = target: Gal(a1-3)Gal(b1-3)GlcNAc
In short: as §1

[12] = target: Gal(a1-3)Gal(b1-3)GlcNAc(b1-2)Man(a1-3)[Gal(a1-3)Gal(b1-3)GlcNAc(b1-2)Man(a1-6)]Man(b1-4)GlcNAc(b1-4)GlcNAc
In short: as §1

[13] = target: Gal(a1-3)Gal(b1-3)GlcNAc(b1-6)GalNAc
In short: as §1

[14] = target: Gal(a1-3)Gal(b1-3)[Fuc(a1-4)]GlcNAc(b1-2)Man(a1-3)[Gal(a1-3)Gal(b1-3)[Fuc(a1-4)]GlcNAc(b1-2)Man(a1-6)]Man(b1-4)GlcNAc(b1-4)GlcNAc
In short: as §1

[15] = target: Gal(a1-3)Gal(b1-4)GlcNAc
In short: as §1

[16] = target: Gal(a1-3)Gal(b1-4)GlcNAc(b1-3)GalNAc
In short: as §1

[17] = target: Gal(a1-4)Gal(b1-3)GlcNAc(b1-2)Man(a1-3)[Gal(a1-4)Gal(b1-3)GlcNAc(b1-2)Man(a1-6)]Man(b1-4)GlcNAc(b1-4)GlcNAc
In short: as §1

[18] = target: Gal(b1-3)GalNAc(a1-3)[Fuc(a1-2)]Gal(b1-4)GlcNAc
In short: as §1

[19] = target: Gal(b1-3)GalNAc(b1-4)[Neu5Ac(a2-3)]Gal(b1-4)Glc
In short: as §1

[20] = target: Gal(b1-3)GlcNAc(b1-3)Gal(b1-4)GlcNAc(b1-3)Gal(b1-4)GlcNAc(b1-2)[Gal(b1-3)GlcNAc(b1-3)Gal(b1-4)GlcNAc(b1-3)Gal(b1-4)GlcNAc(b1-6)]Man(a1-6)[Gal(b1-3)GlcNAc(b1-3)Gal(b1-4)GlcNAc(b1-3)Gal(b1-4)GlcNAc(b1-2)Man(a1-3)]Man(b1-4)GlcNAc(b1-4)[Fuc(a1-6)]GlcNAc
In short: as §1

[21] = target: Gal(b1-3)[Fuc(a1-4)]GlcNAc(b1-6)GalNAc
In short: as §1

[22] = target: Gal(b1-3)[Neu5Ac(b2-6)]GalNAc
In short: as §1

[23] = target: Gal(b1-4)GlcNAc(b1-2)Man(a1-3)[Gal(b1-4)GlcNAc(b1-2)Man(a1-6)][Gal(b1-4)GlcNAc(b1-4)]Man(b1-4)GlcNAc(b1-4)[Fuc(a1-6)]GlcNAc
In short: as §1

[24] = target: Gal(b1-4)GlcNAc(b1-3)Gal(b1-4)Glc
In short: as §1

[25] = target: Gal(b1-4)GlcNAc(b1-3)Gal(b1-4)GlcNAc(b1-3)Gal(b1-4)GlcNAc(b1-2)Man(a1-3)[Gal(b1-4)GlcNAc(b1-3)Gal(b1-4)GlcNAc(b1-3)Gal(b1-4)GlcNAc(b1-2)Man(a1-6)]Man(b1-4)GlcNAc(b1-4)GlcNAc
In short: as §1

[26] = target: Gal(b1-4)GlcNAc(b1-3)Gal(b1-4)GlcNAc(b1-3)Gal(b1-4)GlcNAc(b1-3)Gal(b1-4)GlcNAc(b1-2)Man(a1-3)[Gal(b1-4)GlcNAc(b1-3)Gal(b1-4)GlcNAc(b1-3)Gal(b1-4)GlcNAc(b1-3)Gal(b1-4)GlcNAc(b1-2)Man(a1-6)]Man(b1-4)GlcNAc(b1-4)GlcNAc
In short: as §1

[27] = target: Gal(b1-4)GlcNAc(b1-3)Gal(b1-4)GlcNAc(b1-3)Gal(b1-4)GlcNAc(b1-3)Gal(b1-4)GlcNAc(b1-3)Gal(b1-4)GlcNAc(b1-2)Man(a1-3)[Gal(b1-4)GlcNAc(b1-3)Gal(b1-4)GlcNAc(b1-3)Gal(b1-4)GlcNAc(b1-3)Gal(b1-4)GlcNAc(b1-3)Gal(b1-4)GlcNAc(b1-2)Man(a1-6)]Man(b1-4)GlcNAc(b1-4)GlcNAc
In short: as §1

[28] = target: Gal(b1-4)GlcNAc(b1-3)Gal(b1-4)GlcNAc(b1-6)[Gal(b1-3)]GalNAc
In short: as §1

[29] = target: Gal(b1-4)GlcNAc(b1-6)[Gal(b1-3)]GalNAc
In short: as §1

[30] = target: Gal3S4S(b1-4)GlcNAc
In short: as §1

[31] = target: Gal6P(b1-4)GlcNAc
In short: as §1

[32] = target: GalNAc4S6S(b1-4)GlcNAc
In short: as §1

[33] = target: GlcNAc(b1-2)[GlcNAc(b1-4)]Man(a1-3)[GlcNAc(b1-4)][GlcNAc(b1-2)[GlcNAc(b1-6)]Man(a1-6)]Man(b1-4)GlcNAc(b1-4)[Fuc(a1-6)]GlcNAc
In short: as §1

[34] = target: GlcNAc(b1-3)Gal(b1-4)GlcNAc(b1-3)Gal(b1-4)GlcNAc(b1-3)Gal(b1-4)GlcNAc(b1-3)Gal(b1-4)GlcNAc(b1-2)[GlcNAc(b1-3)Gal(b1-4)GlcNAc(b1-3)Gal(b1-4)GlcNAc(b1-3)Gal(b1-4)GlcNAc(b1-3)Gal(b1-4)GlcNAc(b1-6)]Man(a1-6)[GlcNAc(b1-3)Gal(b1-4)GlcNAc(b1-3)Gal(b1-4)GlcNAc(b1-3)Gal(b1-4)GlcNAc(b1-3)Gal(b1-4)GlcNAc(b1-2)Man(a1-3)]Man(b1-4)GlcNAc(b1-4)[Fuc(a1-6)]GlcNAc
In short: as §1

[35] = target: GlcNAc(b1-3)Gal(b1-4)GlcNAc(b1-6)[GlcNAc(b1-3)]Gal(b1-4)GlcNAc
In short: as §1

[36] = target: GlcNAc(b1-4)Gal(b1-4)GlcNAc
In short: as §1

[37] = target: GlcNAc(b1-4)GlcNAc(b1-4)GlcNAc(b1-4)GlcNAc(b1-4)GlcNAc
In short: as §1

[38] = target: GlcNAc(b1-4)GlcNAc(b1-4)GlcNAc(b1-4)GlcNAc(b1-4)GlcNAc(b1-4)GlcNAc
In short: as §1

[39] = target: GlcNAc(b1-6)GalNAc
In short: as §1

[40] = target: Man(a1-2)Man(a1-2)Man(a1-3)Man
In short: as §1

[41] = target: Man(a1-3)[Man(a1-6)]Man
In short: as §1

[42] = target: Neu5Ac(a2-3)Gal(b1-3)GalNAc(b1-3)Gal(a1-4)Gal(b1-4)Glc
In short: as §1

[43] = target: Neu5Ac(a2-3)Gal(b1-3)[Fuc(a1-4)]GlcNAc(b1-3)Gal(b1-3)[Fuc(a1-4)]GlcNAc
In short: as §1

[44] = target: Neu5Ac(a2-6)Gal(b1-4)Glc
In short: as §1

[45] = target: Neu5Ac(a2-6)Gal(b1-4)GlcNAc
In short: as §1

[46] = target: Neu5Ac(a2-6)Gal(b1-4)GlcNAc(b1-2)Man(a1-3)Man(b1-4)GlcNAc(b1-4)GlcNAc
In short: as §1

[47] = target: Neu5Ac(a2-6)Gal(b1-4)GlcNAc(b1-2)Man(a1-3)[GlcNAc(b1-2)Man(a1-6)]Man(b1-4)GlcNAc(b1-4)GlcNAc
In short: as §1

[48] = target: Neu5Ac(a2-6)Gal(b1-4)GlcNAc(b1-3)Gal(b1-4)GlcNAc(b1-3)[Neu5Ac(a2-6)Gal(b1-4)GlcNAc(b1-3)Gal(b1-4)GlcNAc(b1-6)]GalNAc
In short: as §1

[49] = target: Neu5Ac(b2-6)GalNAc
In short: as §1

[50] = target: Neu5Gc(a2-6)Gal(b1-4)GlcNAc
In short: as §1

B1: PX9937I-bfa-538-26-538 (Bacteroides fragilis) (protein)
chain: DKLDLSPIDYYGSGSYWKTEAQATAYIDGIHKHLRDAAWQHTITFGELRGGRFITGASSDGMGVSNGDIILQNFDETHTGVSKFGDLFGRITNLNLFIARVTDATYLSDEMKNFYLGEVYGLRAFYYFDLYRIYGGVPLRLTADVVEGVIDPNKLYMARSTPKEVMTQIKSDLNKSMEYFGNMNDFDPYKRGKKVYWSKAATECLMGEVYLWTSKVTTGDDVANPADLTIAKTHLESVLNNYNLKMLDDFSQVFNAKNKANDEIIFAIRFLEGEATNSNGTFTYNVGTGSTKNRYQANGEVFGDALDIQNTGNQTYEYNKAVYQNFDDADTRKEATFIASYNKDGKTGELSLYGTHVRKNIGYVNAQGARVYCGDYIFYRLPWVYLTLAEIANMEGDNAAVAKYINLVRKRAYGNAWDETLYAYPETADFTTNELAILHEKDKEFIQEGQRWWDLRRMTLTKGGTPLVFCKEGSLLGDAPILNKSTEAHKLLWPIEKTMLNKDPALEQTPGYK
glycan array binding signal (z-score) [1]: 5.41
glycan array binding signal (z-score) [2]: 3.93
glycan array binding signal (z-score) [3]: 1.57
glycan array binding signal (z-score) [4]: 1.02
glycan array binding signal (z-score) [5]: -0.821
glycan array binding signal (z-score) [6]: 2.55
glycan array binding signal (z-score) [7]: -0.413
glycan array binding signal (z-score) [8]: -0.541
glycan array binding signal (z-score) [9]: 1.66
glycan array binding signal (z-score) [10]: 3.92
glycan array binding signal (z-score) [11]: 0.142
glycan array binding signal (z-score) [12]: 0.317
glycan array binding signal (z-score) [13]: 0.142
glycan array binding signal (z-score) [14]: 3.11
glycan array binding signal (z-score) [15]: -0.994
glycan array binding signal (z-score) [16]: -1.27
glycan array binding signal (z-score) [17]: 4.73
glycan array binding signal (z-score) [18]: -0.45
glycan array binding signal (z-score) [19]: -0.928
glycan array binding signal (z-score) [20]: 2.69
glycan array binding signal (z-score) [21]: 2.39
glycan array binding signal (z-score) [22]: -0.133
glycan array binding signal (z-score) [23]: 1.11
glycan array binding signal (z-score) [24]: 0.127
glycan array binding signal (z-score) [25]: 6.36
glycan array binding signal (z-score) [26]: 1.43
glycan array binding signal (z-score) [27]: 1.74
glycan array binding signal (z-score) [28]: 3.46
glycan array binding signal (z-score) [29]: -0.735
glycan array binding signal (z-score) [30]: 0.428
glycan array binding signal (z-score) [31]: -0.37
glycan array binding signal (z-score) [32]: -0.708
glycan array binding signal (z-score) [33]: -0.615
glycan array binding signal (z-score) [34]: 0.041
glycan array binding signal (z-score) [35]: -0.068
glycan array binding signal (z-score) [36]: 1.65
glycan array binding signal (z-score) [37]: 1.25
glycan array binding signal (z-score) [38]: -0.198
glycan array binding signal (z-score) [39]: 0.252
glycan array binding signal (z-score) [40]: 0.241
glycan array binding signal (z-score) [41]: 0.95
glycan array binding signal (z-score) [42]: -1
glycan array binding signal (z-score) [43]: -1.26
glycan array binding signal (z-score) [44]: -0.274
glycan array binding signal (z-score) [45]: -0.419
glycan array binding signal (z-score) [46]: 3.63
glycan array binding signal (z-score) [47]: -0.591
glycan array binding signal (z-score) [48]: -0.643
glycan array binding signal (z-score) [49]: -0.386
glycan array binding signal (z-score) [50]: -0.339
